Assay results taken from PubChem BioAssay AID1813 (Broad Institute, 2009).
The whole screen tested about 300,000 compounds, of which about 2,500 (0.83%) were called active. The entries come from a sample that favours actives as a whole. Unmarked numbers belong to inactive results. Cut-off read from the data, not from the text of the source: active = inhibition above about 60%; inconclusive = no clear call, values can overlap the other calls; inactive = below that.

assay: MLPCN primary screen, SNCA 5' untranslated region (AID 1813); settings: alpha-synuclein 5'UTR reporter, inhibitor activity; active compounds read high; tested at 7.5 µM;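 note: H4 neuroglioblastoma cells stably carrying SNCA 5'UTR luciferase fusion; 0% = DMSO wells and 100% = positive control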

First: COC(=O)C1(C)NC(c2ccccc2OC)C2C(=O)N(c3ccccc3)C(=O)C21 (centres undefined)
Second: COc1cccc(-c2cc(C(=O)N3CCN(c4ccccc4OC)CC3)no2)c1
The inhibition of the first is higher: 0.536% for the first, -4.47% for the second.

Compared with CC(C)CC[n+]1ccn(C2=C([O-])c3ccccc3C(=O)/C2=N\S(=O)(=O)c2ccccc2)c1, O=C1c2ccccc2C(=O)N1Cc1cc(-c2ccccc2Cl)no1 is higher in inhibition: -27.8% for the first, 15.2% for the second.

First: COc1ccc2c(c1)CCNC2Cc1ccc(OC)c(O)c1 (centres undefined)
Second: CCc1ccc(OCC2c3cc(OC)c(OC)cc3CCN2C(C)=O)cc1 (centres undefined)
The inhibition of the first is higher: 11.8% for the first, 0.678% for the second.

Compared with COc1ccc(S(=O)(=O)N(C)CC(=O)NCCCN2CCOCC2)cc1Cl, Cc1csc2nc(O)c(C(=O)NCCN3CCOCC3)c(=O)n12 is lower in inhibition: 6.18% for the first, 0.0631% for the second.

First: COc1ccc(C(=O)C2CCCN(S(=O)(=O)c3cccc(C)c3)C2)c(C)c1 (centres undefined)
Second: CC(=O)c1ccc(S(=O)(=O)N2CCN(c3nc4c(C)c(C)ccc4cc3C#N)CC2)cc1
The inhibition of the first is lower: -3.32% for the first, 15.2% for the second.

First: Cc1ccccc1/[N+]([O-])=C/c1ccncc1
Second: Cc1ccccc1NCC(=O)N/N=C\c1ccc([N+](=O)[O-])s1
The inhibition of the first is higher: 5.11% for the first, -43.2% for the second.

Going from Cc1ccc(NC(=O)COc2ccc(/C=C3/NC(=O)NC3=O)cc2)cc1 to CC(=O)Nc1nc2ccccc2n1Cc1ccc(C)cc1, the inhibition rises from 1.96% to 48.2%.

Going from O=C(c1ccc(OC2CCN(Cc3ccccn3)CC2)cc1)N1CCCCCC1 to Cn1cc(CNC(=O)c2ccc(OC3CCN(Cc4ccccn4)CC3)cc2)cn1, the inhibition rises from 3.78% to 14.6%.

Going from Cc1ccc(Nc2nc(Cl)c(C=O)s2)cc1 to Cc1cc(Nc2ccc(Cl)cc2)nc(N2CCOCC2)n1, the inhibition rises from -26.4% to -19%.

Going from Cc1ccc2nc(-c3ccncc3)cc(C(=O)Nc3ccc4c(c3)OCCO4)c2c1 to Cc1ccc2nc(-c3ccncc3)cc(C(=O)Nc3ccncc3)c2c1, the inhibition falls from 47.2% to 5.38%.

Going from COc1cccc2c(N/N=C/c3ccco3)cc(C)nc12 to COc1ccccc1/C=N/Nc1nc(C)c(C(C)=O)s1, the inhibition falls from -38.3% to -154%.

First: Cc1ccc2sc(N(CCN(C)C)C(=O)/C=C/c3cccs3)nc2c1C
Second: CN(C)CCNC(=O)c1[nH]nc2c1CCc1ccccc1-2
The inhibition of the first is higher: -3.93% for the first, -73.6% for the second.

First: Cc1nc2ccccn2c1C(=O)NN=C1CCN(C)CC1
Second: CC12CN3CCN(CC(C3)/C1=N\NC(=O)c1ccccc1N)C2
The inhibition of the first is higher: 18% for the first, -83.3% for the second.

First: CCCC[C@@H]1CN=C(N)N1CCc1cccc(F)c1
Second: CCCCn1c(CCCNC(=O)CC)nc2ccccc21
The inhibition of the first is higher: -1.65% for the first, -5.46% for the second.

Compared with Cc1ccc(C)c(NC(=O)COC(=O)Cn2c(C)csc2=O)c1, CCOC(=O)c1ccc(NNC(C)=O)c([N+](=O)[O-])c1 is lower in inhibition: 3.94% for the first, -28% for the second.

First: CCOc1ccc(C(C(=O)NC2CCCC2)N(C(=O)c2snc(C(N)=O)c2N)C2CCCC2)cc1 (centres undefined)
Second: CCOCCCN(C)C1CCN(C(=O)c2oc3ccccc3c2NC(=O)COc2cccc(C)c2)CC1
The inhibition of the first is lower: 1.96% for the first, 45.5% for the second.

First: OCCC1CN(Cc2ccc3nsnc3c2)CCN1C1CCCCC1 (centres undefined)
Second: Cc1ccc(CN2CCN(Cc3ccc4ncccc4c3)CC2CCO)cc1 (centres undefined)
The inhibition of the first is lower: -4.85% for the first, -3.25% for the second.

First: CCOC(=O)c1nnn2c3ccccc3c(=O)n(C)c12
Second: CCCCn1c(=O)c(C(C)=O)c(O)c2ccccc21
The inhibition of the first is higher: -5.14% for the first, -6.66% for the second.

Going from CNc1ccc(SC#N)cc1 to CC(CNS(=O)(=O)c1ccc(Br)cc1)CN(C)C (centres undefined), the inhibition rises from 1.02% to 22%.

Compared with CCOC(=O)N1CCN(C(=O)C(=O)Nc2sc3c(c2C#N)CC(C)(C)OC3)CC1, COc1cc(NC(=O)C2=C(C)OCCS2)c(Cl)cc1C(=O)NCCN1CCN(C)CC1 is higher in inhibition: -17.6% for the first, -14% for the second.

First: COc1cc2cc(C(=O)N/N=C/c3cccc(OC)c3OC)[nH]c2cc1OC
Second: COc1ccc(/C=C2\SC(=S)N(CCC(=O)Nc3cccc(C(=O)O)c3)C2=O)cc1OC
The inhibition of the first is higher: 22.3% for the first, 6.81% for the second.

Compared with CCCCCOc1ccc(/C=C/C(=O)NCCc2nc3ccccc3[nH]2)cc1OC, COc1ccc(/C=C2\SC(=S)N(CCC(=O)Nc3ccccn3)C2=O)cc1OC is higher in inhibition: 14.1% for the first, 28.8% for the second.

Compared with Cc1cc(Oc2ccc(Cl)cc2)nc(SCC(=O)c2ccccc2)n1, O=C(C[n+]1ccc2c(c1)nnn2-c1ccccc1)c1ccc(Cl)cc1 is lower in inhibition: 27.8% for the first, 9.87% for the second.

Going from Cc1cc(N/N=C\c2ccc(Br)cc2)nc(-n2nc(C)cc2C)n1 to Cc1nc2c(c(C)nn2-c2ccccc2)c(C)c1C, the inhibition falls from 25% to -0.524%.

Going from Cc1cc(C)n(-c2ccc(C(=O)O)cc2[N+](=O)[O-])n1 to Cc1cc(C(=O)N/N=C/c2cc([N+](=O)[O-])cc(C)c2O)n[nH]1, the inhibition rises from -5.9% to -3%.

Going from CCC(C(=O)OC)n1cnc2c(oc3ccccc32)c1=O (centres undefined) to CCOC(=O)C(C)n1cnc2c(nnn2-c2cccc(OC)c2)c1=O (centres undefined), the inhibition falls from 16.1% to -35.8%.

Compared with Clc1ccc(-c2ncc3ccccn23)c(Cl)c1, CC(=O)Cc1nsc(NC(=O)c2ccc(Cl)cc2Cl)n1 is higher in inhibition: -17.4% for the first, -9.27% for the second.

Going from CN1C(=O)[C@H]2[C@@H](C3CC3)N3C(=O)CN(Cc4ccccc4)C(=O)[C@@]3(C)[C@H]2C1=O to COc1ccccc1Cn1c(=S)[nH]c2cc(C(=O)N3CCN(C)CC3)ccc2c1=O, the inhibition rises from -12.7% to 30.1%.

Compared with CCOc1ccc(S(=O)(=O)N/N=C(\C)c2ccc(Cl)c(Cl)c2Cl)cc1, CN(CC(=O)NNC(=O)CNC(=O)c1ccccc1Cl)S(=O)(=O)c1ccc(Cl)cc1 is lower in inhibition: 2.56% for the first, -12.7% for the second.

Going from O=C(NCCc1ccccc1)C(=O)NCC1OCCN1S(=O)(=O)c1cccs1 (centres undefined) to O=C(CNC(=O)Cc1ccccc1)NCC(=O)OCC(=O)c1ccccc1Cl, the inhibition falls from 2.43% to -27.1%.

Going from CCc1cc(-c2nnc(SCC(=O)NC3CC3)n2C)cs1 to Cc1nnc(N/N=C/C2CC=CCC2)[nH]c1=O (centres undefined), the inhibition falls from -4.18% to -14.7%.

Compared with COc1ccc(N2CCN(C(=O)CNC(=O)c3ccc(Br)o3)CC2)cc1, COc1ccccc1N1CCN(C(=O)c2cc(=O)c3cc(C)ccc3o2)CC1 is lower in inhibition: 0.266% for the first, -36.8% for the second.

First: CNC(=O)c1csc(Cc2c(Cl)sc3ccc(Cl)cc23)n1
Second: Cc1ccc(C(=O)Nc2nnc(C3=COCCO3)o2)cc1C
The inhibition of the first is higher: -10.2% for the first, -10.3% for the second.

First: CNC(=O)C(=O)N/N=C/c1ccccn1
Second: COc1ccc(C(=O)CC(=O)C(=O)Nc2cc([N+](=O)[O-])ccc2OC)cc1
The inhibition of the first is higher: 10.9% for the first, -25.8% for the second.

Compared with COc1cc(/C=N/N=C(\N)c2nonc2N)cc(OC)c1OC, CCOc1cc2[nH]c(=S)n(Cc3ccc(C(=O)NCCOC)cc3)c(=O)c2cc1OCC is higher in inhibition: -18.9% for the first, 13.8% for the second.

First: CC(=O)c1ccc(S(=O)(=O)N2CCC3(CC2)OCCO3)cc1
Second: CCN(CC)S(=O)(=O)c1ccc(N2CCCC2)c(NS(=O)(=O)c2cccs2)c1
The inhibition of the first is higher: -7.06% for the first, -11.1% for the second.

Going from CC(N)C12CC3CC(CC(O)(C3)C1)C2 (centres undefined) to COc1ccc2c(C(=O)c3ccc(C)cc3)n(CCC(N)=O)[n+]([O-])c2c1, the inhibition falls from 11.6% to -21.1%.

For CC[C@H]1CN2CCc3cc(OC)c(OC)cc3[C@@H]2C[C@@H]1C[C@H]1NCCc2cc(OC)c(OC)cc21, the inhibition was 109% (active).
For O=C(NCCOc1cccnc1)c1ccc(OC2CCN(Cc3ccccn3)CC2)cc1, the inhibition was 95.3% (active).
For Cc1ccc2nc(-c3ccncc3)cc(C(=O)Nc3ccc(OC(F)F)cc3)c2c1, the inhibition was 67.6% (active).
In the case of COc1cccc(/C=N/Nc2cc(C)nc(-c3ccccc3O)n2)c1O, the inhibition is reported as 82.8% (active).
In the case of CCCCCCCCn1c2c(c(=N)c3c1CCC3)CCCC2, the inhibition is reported as 101% (active).
In the case of CCCCCn1c(=O)c(C(=O)OCC)c(Cl)c2ccccc21, the inhibition is reported as 92.6% (active).
For COc1ccc2c3c1O[C@H]1C[C@@H](O)C=C[C@@]31CCN(C)C2, the inhibition was 62% (active).
For COc1cccc(/C=N/NC(=O)c2[nH]nc3c2CCc2ccccc2-3)c1O, the inhibition was 76.4% (active).
In the case of COc1ccc(Nc2cc(C)nc(-n3nc(C)cc3C)n2)cc1, the inhibition is reported as 92.8% (active).
In the case of CC(=O)c1ccc(Oc2cc(C)nc(-n3nc(C)cc3C)n2)cc1, the inhibition is reported as 80.1% (active).
For Clc1ccc(-c2cc(-c3ccccn3)on2)c(Cl)c1, the inhibition was 108% (active).
In the case of COc1ccc(/C=C2\SC(=S)N(CCCC(=O)NC3CCCC3)C2=O)cc1OC, the inhibition is reported as 83.7% (active).
For CC(C)(C)c1cc(C(=O)N/N=C/c2ccc([N+](=O)[O-])s2)n[nH]1, the inhibition was 64% (active).
In the case of CCC(=O)Nc1nc2ccccc2n1Cc1ccccc1C, the inhibition is reported as 65.5% (active).
In the case of CC(=O)NNC(=O)c1csc(Cc2c(Cl)sc3ccc(Cl)cc23)n1, the inhibition is reported as 67.1% (active).
In the case of Cc1nnc(N/N=C/c2ccccn2)[nH]c1=O, the inhibition is reported as 117% (active).
For CC(=O)c1ccc(S(=O)(=O)N2CCN(C(=O)/C=C/c3ccc4ccccc4n3)CC2)cc1, the inhibition was 62.4% (active).
With CCOc1cc2[nH]c(=S)n(Cc3ccc(C(=O)N4CCN(C)CC4)cc3)c(=O)c2cc1OCC the inhibition was 86.1% (active).
In the case of COc1ccccc1N1CCN(C(=O)c2cc(=O)c3cc(C)cc(C)c3o2)CC1, the inhibition is reported as 78.3% (active).
With COc1ccc(C(=O)c2c3ccc([N+](=O)[O-])cc3[n+]([O-])n2CCCN)cc1 the inhibition was 63.1% (active).
